ssDAF12 agonist: S. stercoralis DAF-12 activation, primary screen | HEK293 ssDAF-12/GRIP1 lit1-tk-luc reporter, luminescence; % of 3 µM dafachronic acid response | activation, % at 6.8 µM | hit rate 1% among 370,000;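 active = activation above the mean over all tested compounds plus 3 SD, cut at about 0.9% in these data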;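 note: 0% = DMSO-only wells and 100% = 3 µM delta7-dafachronic acid wells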
DAX1 inh-1: NR0B1 (DAX1) inhibition; HEK293 Gal4-DAX1 luciferase reporter, luminescence; inhibition, % at 6.75 µM; hit rate 0.99% among 340,000; AID 504766;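 active = inhibition above the mean over all tested compounds plus 3 SD, cut at about 4.2% in these data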;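 note: 0% = DAX1-transfected cells with DMSO and 100% = empty-vector control cells with DMSO; inhibition shows as a rise in luminescence from relieved DAX1 repression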
Target sequence (P51843 207-470 limits assumed): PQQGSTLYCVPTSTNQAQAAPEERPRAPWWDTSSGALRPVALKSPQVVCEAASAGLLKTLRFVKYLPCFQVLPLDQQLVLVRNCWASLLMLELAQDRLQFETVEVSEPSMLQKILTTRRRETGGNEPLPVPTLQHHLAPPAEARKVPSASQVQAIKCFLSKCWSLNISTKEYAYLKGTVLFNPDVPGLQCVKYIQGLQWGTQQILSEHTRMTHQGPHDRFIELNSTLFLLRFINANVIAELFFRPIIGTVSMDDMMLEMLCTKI
hcDAF12 agonist: activators of H. contortus DAF-12 nuclear receptor | HEK293 hcDAF-12 lit1-tk-luc reporter, luminescence; 0% DMSO, 100% Δ7-dafachronic acid | activation, % at 6.8 µM | hit rate 1.4% among 370,000;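 active = activation above the mean of all tested compounds plus 3 SD, cut at about 5.5% in these data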;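 note: 100% = response to 3 µM Δ7-dafachronic acid high control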
SMARCA2 activ: SMARCA2 function activation, primary screen. MG213 cells, MMTV-luciferase reporter, dexamethasone, overnight. activation, % at 9.1 µM. hit rate 1% among 370,000. AID 652017; in the data active = activation above about 7.8%;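 note: 0% = vehicle wells and 100% = reference activator wells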
hgDAF12 agonist: activates the H. glycines DAF-12 receptor ligand-binding domain; HEK293 GAL4-hgDAF12 UAS-luciferase reporter, agonist luminescence; normalized to butyrate control; activation, % at 6.8 µM; hit rate 1.8% among 370,000; AID 687014;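 active = activation above a cutoff set at the mean of all screened compounds plus 3 SD, cut at about 10% in these data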;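 note: 0% = DMSO wells and 100% = sodium butyrate wells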
DAX1 inh-2: blocks DAX1 repression of SF-1 activated StAR promoter; HEK293T StAR-luciferase reporter, SF-1/DAX-1 repression relief; inhibition, % at 6.8 µM; hit rate 1.1% among 370,000; AID 652010;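 active = inhibition above the mean over all tested compounds plus 3 SD, cut at about 3.6% in these data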;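 note: 0% = DAX-1 cells with DMSO and 100% = cells lacking DAX-1 with DMSO; higher inhibition means more luminescence from relief of DAX-1 repression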
* = called active by the depositor; . = no result shown. The list is not random: actives were taken first. Their share in the collection is about 4.8%.

SMILES	ssDAF12 agonist	DAX1 inh-1	hcDAF12 agonist	SMARCA2 activ	hgDAF12 agonist	DAX1 inh-2
C/C(=N\NC(=O)c1cc(C)[nH]n1)c1ccc(-c2ccccc2)cc1	0	1	2	1	2	0
COC(=O)C1CN(C2CC2)CCS(=O)(=O)N1Cc1cn(Cc2ccccc2)nn1 (stereo not drawn)	-1	.	-1	-3	1	-1
Cc1ccnc(SCc2cc(=O)c(OC(=O)c3ccc(C#N)cc3)co2)n1	-2	.	0	.	0	.
CSCCC(NC(=O)OC(C)(C)C)C(=O)Oc1ccc2c(=O)c(-c3ccc4c(c3)OCCO4)coc2c1 (stereo not drawn)	1	0	5.7*	3	11*	3
COC(=O)c1ccc(NC(=O)CCCN2C(=O)NC(C)(C)C2=O)cc1	-1	0	-1	-1	-1	-1
Nc1ccccc1Nc1cc(-c2ccccc2)nn1-c1ccccc1	-1	2	0	-2	0	1
Cn1c(=O)c2c(ncn2CC(=O)N2CCN(S(=O)(=O)c3ccc(Cl)cc3)CC2)n(C)c1=O	-1	0	-1	-1	0	1
Cc1nc2oc3ccccc3c(=O)c2cc1C(=O)O	-1	0	0	0	0	0
O=C(NCC(=O)N1CCCCCC1)c1ccc(Br)cc1	-1	4.4*	0	3	2	0
O=C(Nc1ccc(N2CCCCC2)cc1)c1ccc2ccccc2n1	-1	5.5*	4	4	9	1
CC1Cc2ccccc2N1C(=O)COC(=O)/C=C/c1ccc(F)cc1 (stereo not drawn)	-1	0	1	3	-1	0
CCOC(=O)c1ccc(NCc2nc3ccccc3n2C)cc1	0.9*	2	4	4	10	2
CC(=O)c1cc(-c2cccc(Cl)c2O)c(=O)n2c1CCC2	-1	.	0	-2	1	0
O=C(N/N=C/c1ccccc1Cl)c1ccncc1	-1	2	-2	0	0	0
COc1ccc(Nc2nc3ccc(OC)cc3s2)cc1	-1	1	0	3	12*	1
C(#CSCc1ccccc1)SCc1ccccc1	0	4.3*	1	0	0	0
O=C(CSc1nnc(-c2cccnc2)n1Cc1ccco1)Nc1ccc(Cl)cc1	-1	.	1	-3	0	1
O=C(NCc1ccccc1F)C1C2C=CC3(CN(Cc4ccccc4)C(=O)C13)O2 (stereo not drawn)	-1	.	-2	-3	-1	0
CSC(=NC#N)N1CCN(C(=NC#N)SC)CC1	0	4.7*	0	-2	1	-1
OCC(O)CNC(=S)NC1CCCCC1 (stereo not drawn)	-1	4.9*	-1	-2	0	0
CCOC(=O)c1cccc(NC(=O)CN(C)S(=O)(=O)c2ccc(C)c(C)c2)c1	-1	.	-2	-2	-2	0
COC(=O)C1CN(C2CCCC2)CCS(=O)(=O)N1Cc1ccccc1 (stereo not drawn)	-1	.	-1	0	-2	-1
O=C(CSc1nnc(-c2ccccc2F)n1Cc1ccco1)Nc1ccccc1-c1ccccc1	-2	.	-1	-6	0	-1
CC(=O)Nc1ccc(N=Nc2ccc(O)cc2)cc1	0	2	4	7	12*	2
Cc1ccc(-c2nnc(-c3ccccc3)o2)cc1	0	1	4	3	12*	3
SMILES	ssDAF12 agonist	DAX1 inh-1	hcDAF12 agonist	SMARCA2 activ	hgDAF12 agonist	DAX1 inh-2
O=c1c2ccccc2sn1-c1ccccc1	-1	0	0	5	1	-2
CC(C)C[C@@H]1COc2cccc(F)c2S(=O)(=O)N1C	-2	.	-1	1	-1	0
COc1ccc(CCNC(=O)CSc2nc3[nH]ncc3c(=O)n2-c2ccc(C)c(Cl)c2)cc1OC	1.8*	1	2	2	0	-3
COC(=O)c1ccc2nc(-c3ccc(OC)c(OC)c3)c(CC3CCCCC3)n2c1	-1	.	-1	-2	2	0
Cn1c(=O)c2cc(S(=O)(=O)N3CCN(c4ccc(F)cc4)CC3)ccc2n(C)c1=O	-1	.	-1	4	0	0
CCOC(=O)C(NC(=O)c1ccccc1)(OCc1ccc(F)cc1)C(F)(F)F (stereo not drawn)	0	1	2	0	12*	0
CC(C)(C)c1ccc(-c2nnc(SCC(=O)Nc3ccc(S(=O)(=O)Nc4nccs4)cc3)n2-c2ccc(Cl)cc2)cc1	-1	.	-1	1	3	1
COc1cccc(Cn2cc(COC(=O)NCC(C)C)nn2)c1	0	.	0	-2	3	-1
CCN(CC)S(=O)(=O)c1ccc(Cl)c(NC(=O)COc2ccccc2[N+](=O)[O-])c1	-1	0	1	-3	-1	0
COc1ccc(C)c2sc(=NC(=O)c3ccc(C(C)=O)cc3)n(C)c12	0	4.7*	2	3	13*	2
Cc1ccc(OCC(=O)NC2=NCCS2)cc1	-1	4.7*	-1	3	2	0
O=C(NCCN1CCC(Cc2ccccc2)CC1)C1CCCN(S(=O)(=O)c2ccc(Cl)s2)C1 (stereo not drawn)	-2	.	-4	-5	-1	-1
O=C(Nc1cccc([N+](=O)[O-])c1)c1ccncc1	-1	0	-2	-4	-2	0
COC(=O)c1cc(S(=O)(=O)N2CCN(c3cccc(C(F)(F)F)c3)CC2)cn1C	-2	.	-2	0	1	-1
CC(C)c1ccc(NC(=O)Nc2nc(CN)cs2)cc1	-1	.	1	0	12*	2
COC(=O)[C@]12C[C@H](CC(=O)NCCCCc3ccccc3)C(=O)N(Cc3ccccc3)C1=C[C@H](COCc1ccccc1)O[C@@H]2C	-1	.	-3	-2	0	-1
COc1ccccc1C(=O)Nc1ccnn1C1CCN(C(=O)c2cnsn2)CC1	-1	0	0	-1	0	1
O=C(c1cc2ccccc2oc1=O)N(Cc1ccc(F)cc1)C1CCS(=O)(=O)C1 (stereo not drawn)	0	4.5*	3	-2	3	2
COc1ccc(N/C=C/C(=O)C(F)(F)F)cc1	-1	0	-1	-2	-1	0
O=C1/C(=C/c2ccc(O)cc2)CCc2ccc([N+](=O)[O-])cc21	0	0	-2	-1	1	0
O=C(c1cccc(COc2ccc(Cl)cc2Cl)c1)N1CCN(c2ccccn2)CC1	1	-2	3	3	11*	3
Cc1ccc(OCC(=O)Nc2ccc(F)cc2)c([N+](=O)[O-])n1	0	7.0*	5	4	10	3
COc1ccc(N2CC(O)=C(c3nc(-c4ccc(Cl)cc4)cs3)C2=N)cc1	0	0	1	-5	12*	1
